According to PMC4336329 (PLoS ONE, 2015):
The campaign covered roughly 310,000 compounds. About 14,000 (4.5%) showed an effect of 50% or more. Effects have a minus sign here. This excerpt belongs to a sample that is enriched for strong results. Where a SMILES comes first, the peptide text is derived from it. The star is where a group is joined. Cbz = O=C(OCc1ccccc1)*

The compounds below were run against human ether-à-go-go-related gene (hERG) potassium channel (human, UniProt Q12809) (assay: primary screen, population patch clamp on CHO cells stably expressing hERG; higher = less effect of the substance).
Sequence of human ether-à-go-go-related gene (hERG) potassium channel (Q12809 whole entry, looked up): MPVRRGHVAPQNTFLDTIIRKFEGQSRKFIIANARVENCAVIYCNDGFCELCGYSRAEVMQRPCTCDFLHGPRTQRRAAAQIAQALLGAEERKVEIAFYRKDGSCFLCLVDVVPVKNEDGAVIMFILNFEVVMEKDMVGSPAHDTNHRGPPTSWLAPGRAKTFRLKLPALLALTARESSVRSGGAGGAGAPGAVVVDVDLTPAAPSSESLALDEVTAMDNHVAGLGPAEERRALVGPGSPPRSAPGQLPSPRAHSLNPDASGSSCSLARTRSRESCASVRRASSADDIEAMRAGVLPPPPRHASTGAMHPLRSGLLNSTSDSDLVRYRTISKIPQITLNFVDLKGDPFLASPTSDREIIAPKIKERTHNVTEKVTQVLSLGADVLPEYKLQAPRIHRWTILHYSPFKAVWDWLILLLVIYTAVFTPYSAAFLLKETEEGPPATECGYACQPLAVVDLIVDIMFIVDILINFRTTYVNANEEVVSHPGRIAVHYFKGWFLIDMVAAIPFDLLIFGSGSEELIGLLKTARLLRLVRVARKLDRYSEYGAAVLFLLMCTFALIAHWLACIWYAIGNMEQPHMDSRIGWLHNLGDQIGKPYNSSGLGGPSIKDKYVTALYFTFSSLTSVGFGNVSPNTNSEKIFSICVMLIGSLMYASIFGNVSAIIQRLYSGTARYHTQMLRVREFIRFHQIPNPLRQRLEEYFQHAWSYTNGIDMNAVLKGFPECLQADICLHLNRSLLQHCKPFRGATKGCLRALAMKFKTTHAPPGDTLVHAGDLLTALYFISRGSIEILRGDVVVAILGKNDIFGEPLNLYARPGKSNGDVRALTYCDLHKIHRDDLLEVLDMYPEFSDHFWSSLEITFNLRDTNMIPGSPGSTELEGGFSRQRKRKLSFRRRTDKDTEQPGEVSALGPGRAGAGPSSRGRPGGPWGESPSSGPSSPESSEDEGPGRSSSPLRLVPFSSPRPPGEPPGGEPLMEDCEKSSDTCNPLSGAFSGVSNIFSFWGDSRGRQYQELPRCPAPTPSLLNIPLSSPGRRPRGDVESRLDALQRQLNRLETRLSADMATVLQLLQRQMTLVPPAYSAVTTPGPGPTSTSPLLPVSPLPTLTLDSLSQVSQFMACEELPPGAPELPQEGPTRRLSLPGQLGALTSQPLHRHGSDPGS
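Also: peak tail current of the secondary pulse compared with the same well before compound.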

Row | Structure (SMILES) | hERG current change (%, negative = inhibition) at 10uM [%]
1 | OCCC1CN(Cc2ccccc2O)CCN1CCc1ccccc1 (stereo not shown) | -35.6
2 | CCCCN1C(=O)c2ccc(C(=O)Nc3cccc(C)c3C)cc2C1=O | 17.2
3 | Cc1ccc(-c2nc(NCCN(C)C)c3ccccc3n2)cc1 | -44.9
4 | CCCCCCCNC(=O)CN1N=C(c2ccc(C)cc2)CCC1=O | -67.8
5 | O=[N+]([O-])c1cc([N+](=O)[O-])c2nonc2c1Nc1ccc(O)cc1 | -56.9
6 | CCOc1ccc(Br)cc1CNCc1cccnc1 | -10.2
7 | Cc1cc(C)n2cc(CSc3nnnn3-c3ccccc3C)nc2n1 | -58.3
8 | CCCS(=O)(=O)N1CCCC(C(=O)NCCCN2CCN(c3ccc(F)cc3)CC2)C1 (stereo not shown) | -59.5
9 | CCOC(=O)C1CCCN(CC(O)COc2cccc(C)c2)C1.Cl (stereo not shown) | -23.7
10 | COc1ccc(NCc2nnc(SCC(=O)Nc3ccccc3)n2C)cc1 | -12.5
11 | Cc1ccnc(NC(=O)C2CCN(S(=O)(=O)c3ccc(C)c(C)c3)CC2)c1 | 4.97
12 | CCN(CC)CCCNC(=O)c1cc(-c2ccc3c(c2)OCO3)on1 | -18.8
13 | CCN(CC)S(=O)(=O)c1ccc(-c2nnc(SCC(C)=O)o2)cc1 | -8.48
14 | CN(C)CCN(C(=O)c1cc(Cl)sc1Cl)c1nc2ccc(F)cc2s1.Cl | -67.3
15 | Cc1ccc(C(=O)NCC(=O)OCC(=O)Nc2ccc(Cl)cc2C(F)(F)F)cc1C | -4.47
16 | Cc1ccc(C)c(-c2cc(C(=O)NC3CC3)c3ccccc3n2)c1 | -61.1
17 | Cc1cc(C)n2nc(-c3sccc3-n3c(C)ccc3C)cc2n1 | 17.3
18 | CCOc1ccccc1NC(=O)N1CCC(c2nc3ccccc3[nH]2)CC1 | -23.6
19 | CCc1noc(C)c1C(=O)Nc1nc(-c2cccs2)cs1 | -57
20 | COc1cc(/C=C/C(=O)N2CCN(CC(O)COc3ccccc3)CC2)cc(OC)c1OC.Cl (stereo not shown) | -8.44
21 | OC(CN1CCN(c2ccccn2)CC1)Cn1c2ccc(Cl)cc2c2cc(Cl)ccc21 (stereo not shown) | 0.599
22 | CN1CCN(S(=O)(=O)c2ccc([N+](=O)[O-])cc2)CC1 | -14.6

Row | Structure (SMILES) | hERG current change (%, negative = inhibition) at 10uM [%]
23 | COc1ccc(OC)c2sc(NC(=O)c3ccc(S(=O)(=O)N4CCOCC4)cc3)nc12 | -2.05
24 | CC(=O)N1CCc2cc(S(=O)(=O)Nc3ccc(C)cc3)ccc21 | 16.9
25 | COc1ccc(C)cc1NC(=O)C(=O)N/N=C(\C)CC(=O)Nc1cccnc1 | 2.77
26 | Cl.N=c1c2c(n(Cc3ccccc3)c3c1CCC3)CCC2 | -0.485
27 | CC(=O)O.CC1(C)CC(=O)C2=C(C1)NC1=C(C(=O)c3ccccc31)C2c1cc([N+](=O)[O-])ccc1O (stereo not shown) | -37.1
28 | COc1ccc(OC)c(-n2c(=S)[nH]c3cc(C(=O)N4CCC(C(N)=O)CC4)ccc3c2=O)c1 | -2.14
29 | O=C(O)CCC(NC(=O)C1CCCN1C(=O)OCc1ccccc1)C(=O)O (stereo not drawn) (Cbz-Pro-Glu-OH; configuration not given here) | 14
30 | CCN(CC)CCCNC(=O)C1CCC(=O)N(c2ccc(OC)cc2)C1c1ccc(F)cc1 (stereo not shown) | 1.14
31 | COc1ccc(NC(=O)CN2CCN(Cc3ccccc3)CC2)cc1 | -52.8
32 | c1ccc(Cc2noc(CN3CCN(CCOc4ccccc4)CC3)n2)cc1 | -40.9
33 | CCC(CC)C(=O)Nc1c(C(=O)N2CCN(c3ccccc3)CC2)oc2ccccc12 | 3.17
34 | COc1ccc2c(C)c(CC(=O)N3C[C@H]4C[C@@H](C3)c3cccc(=O)n3C4)c(=O)oc2c1 | -32.4
35 | CC(=O)N1CCc2c(sc(NC(=O)CCS(=O)(=O)c3ccccc3)c2C(N)=O)C1 | 5.3
36 | Cc1ccc(S(=O)(=O)NC(=O)N(C)C2CCCCC2)cc1 | 9.07
37 | O=[N+]([O-])c1cccc(/C=N/NC2CCS(=O)(=O)C2)c1 (stereo not shown) | 11.9
38 | CC(=O)c1cccc(NC(=O)C2CCCN(S(C)(=O)=O)C2)c1 (stereo not shown) | 8.02
39 | COc1ccc(NC(=O)Cn2nnc3ccccc32)c([N+](=O)[O-])c1 | 9.14
40 | O=C(NCc1cccnc1)c1ccc(COc2ccc(Cl)cc2)cc1 | -58.6
41 | CC/C=C/C(=O)N1CC2(CC(c3cccc(NC(=O)COc4ccc(Cl)cc4)c3)=NO2)C[C@H]1C(N)=O (stereo partly shown) | -64.7
42 | O=C(c1ccc2c(c1)OCO2)C1CCCN(Cc2cccc(C(F)(F)F)c2)C1 (stereo not shown) | -20.5
43 | COc1ccccc1CNS(=O)(=O)c1cc(C)ccc1OC | 9.32
44 | COC(=O)c1ccc(NC(=S)NCCc2cccc(C)c2)cc1 | -2.3

Row | Structure (SMILES) | hERG current change (%, negative = inhibition) at 10uM [%]
45 | Oc1ccc(-[n+]2c(-c3ccccc3)cc(-c3ccccc3)cc2-c2ccccc2)cc1.[O-][Cl+3]([O-])([O-])[O-] | -71.3
46 | CC(C(=O)N1CCN(c2ccccc2)CC1)c1ccc([N+](=O)[O-])cc1 (stereo not shown) | -42.7
47 | CCN(CC(=O)Nc1cc(Cl)ccc1C)C(=O)c1cc([N+](=O)[O-])ccc1N1CCOCC1 | -18.5
48 | O=C(O)/C(=C\c1ccc2ccccc2c1)c1cccc2ccccc12 | 6.53
49 | COc1ccc(CCN(C)C(=O)c2ccc(COc3ccccc3)o2)cc1OC | -3.91
50 | CCCCN(C)C(=O)c1nc2ccccn2c1CN1CCN(c2cnccn2)CC1 | -12.4
51 | O=C(Cn1cncn1)N/N=C/c1cc([N+](=O)[O-])ccc1O | 1.67
52 | O=C(NCCc1nc2ccccc2[nH]1)/C(=C/c1ccc2c(c1)OCO2)NC(=O)c1ccccc1 | -71.1
53 | CCn1c(SCC(=O)c2ccc(Cl)cc2)nnc1-c1cccs1 | -10.8
54 | O=C(CSc1ccc([N+](=O)[O-])cn1)Nc1ccc(N2CCOCC2)c(Cl)c1 | -33.2
55 | COc1cccc(C2CCCN2Cc2nc(-c3cnccn3)no2)c1 (stereo not shown) | 7.84
56 | O=C(CCOc1ccccc1)Nc1ccnn1C1CCN(Cc2ccc(CO)o2)CC1 | 6.52
57 | O=P(c1ccccc1)(c1ccccc1)C(c1ccco1)N1CCOCC1 (stereo not shown) | 9.93
58 | CC(=O)OCCn1c(=O)c2cc3c(=O)n(CCOC(C)=O)c(=O)c3cc2c1=O | -4.39
59 | Cc1ccn(CCNC(=O)C2CCC(=O)N(Cc3ccc(Cl)cc3)C2)n1 (stereo not shown) | -3.57
60 | CCOCCCn1c(SCC(=O)N2CCOCC2)nc2ccccc2c1=O | -36
61 | Cc1cc(=O)oc2ccc(OCC(=O)N(Cc3ccc(F)cc3)Cc3ccco3)cc12 | -58.8
62 | O=C(COc1ccc(Cl)cc1)Nc1ccc2oc(=O)ccc2c1 | 3.7
63 | Cc1cc(C)nc(N2CCC(C(=O)Nc3ccc4c(c3)CCC4)CC2)n1 | 17.3
64 | Br.CC1(C(=O)CSc2nc3ccccc3s2)CCC(=O)O1 (stereo not shown) | -2.67
65 | Cc1sc2ncnc(SCC(=O)c3ccc(Cl)s3)c2c1C | 18.3
66 | CCCn1nc2cc(C(=O)NCc3ccc(C)cc3)ccc2c1OCC | -1.4

Row | Structure (SMILES) | hERG current change (%, negative = inhibition) at 10uM [%]
67 | Cc1cc(=O)[nH]c(N2CCN(C(=O)c3ccco3)CC2)n1 | 14
68 | Cc1cc(N2CCN(C(=O)c3ccco3)CC2)c2ccccc2n1 | -71.8
69 | Cc1ccc(-n2ncc3c(NCCCN4CCOCC4)ncnc32)c(C)c1 | -10.3
70 | COC(=O)c1ccccc1C(=O)N1CCCC(CCC(=O)NCc2ccc(F)c(F)c2)C1 (stereo not shown) | -10.1
71 | CN1CCN(c2nc3c(c(=O)n(C)c(=O)n3C)n2Cc2ccc(Cl)cc2)CC1 | -39.5
72 | O=S(=O)(Cc1cccc(F)c1)c1c[nH]c2ccccc12 | 8.65
73 | CC1(OC(=O)C2CCCC2)C(=O)C=C2C=C(c3ccsc3)N(CC3CC3)C=C2C1=O (stereo not shown) | -11.8
74 | CN(c1ccccc1)S(=O)(=O)c1ccc(Cl)c(C(=O)NCC(c2ccco2)N2CCCC2)c1 (stereo not shown) | -50.9
75 | CC(=O)n1cc([C@H]2C=C(C(N)=O)O[C@@H](OCc3ccc(CO)cc3)C2)c2ccccc21 | -16.8
76 | COc1ccc(N2CCN(CCC(=O)c3ccc4ccccc4c3)CC2)cc1 | -11.2
77 | Cn1nc(C(=O)OCc2ccccc2F)c2ccccc2c1=O | 13
78 | COc1cc(SC)ccc1C(=O)Nc1cccc(S(=O)(=O)NC2=NCCCCC2)c1 | 4.08
79 | O=C(CSc1ccc2nnc(-c3cccnc3)n2n1)NCc1ccc2c(c1)OCO2 | -53.3
80 | COc1ccc(N2CCN(CC(=O)NC(C)c3ccccc3)CC2)cc1 (stereo not shown) | 20.6
81 | Cn1c(CSCc2ccc(Cl)cc2)nnc1SCC(=O)Nc1nc2ccccc2s1 | 9.45
82 | Cc1cccc(CN2CCN(Cc3ccc(-n4cccn4)cc3)CC2CCO)n1 (stereo not shown) | -30.2
83 | CCC(C)NC(=O)CSc1nnc(-c2cc(-c3cccs3)nc3ccccc23)o1 (stereo not shown) | -0.833
84 | CCOc1ccc2[nH]c3c(NCCN(CC)CC)ncnc3c2c1 | -71.6
85 | O=C(CNC(=O)c1cccs1)OCC(=O)c1ccccc1 | 8.55
